Measured values taken from PubChem BioAssay (EPA / NIEHS).
Active and inactive are the calls of the source. How the source made its calls: active means hit-call score of the fitted dose curve at least 0.9, where 1 is the maximum; inactive means score below 0.9.

Read-out: CD69, CD69 (gene 969)
Experiment: BSK_SAg_CD69: BioMAP Diversity Plus: SAg Assay for CD69 Biomarker Activity (AID 2283089)
Conditions: primary human HUVEC with PBMC; actives raise or lower the signal
Experimental: BSK_SAg is a cell-based, multiplexed-readout assay that uses umbilical vein endothelium and peripheral blood mononuclear cells, a human vascular primary cell co-culture, with measurements taken at 24 hours after chemical dosing in a 96-well plate.BSK_SAg_CD69 is one of 10 assay component(s) measured or calculated from the BSK_SAg assay. It is designed to make measurements of enzyme-linked immunosorbent assay, a form of binding reporter, as detected with fluorescence intensity signals by Enzyme-linked immunosorbent assay technology.Data from the assay component BSK_SAg_CD69 was analyzed into 1 assay endpoint. This assay endpoint, BSK_SAg_CD69, was analyzed with bidirectional fitting relative to DMSO as the negative control and baseline of activity. Using a type of binding reporter, gain or loss-of-signal activity can be used to understand changes in the signaling as they relate to the gene CD69. Furthermore, this assay endpoint can be referred to as a primary readout, because this assay has produced multiple assay endpoints where this one serves a signaling function. To generalize the intended target to other relatable targets, this assay endpoint is annotated to the cytokine intended target family, where the subfamily is inflammatory factor.
The levels of cell surface (or secreted, indicated by the prefix "s") biomarker endpoints were measured by ELISA. Overt cytotoxicity to cells in confluent adherent cultures (all systems other than the BT system) was assessed by measuring total protein levels using sulforhodamine B (SRB) staining in parallel cultures at the time of biomarker measurements, indicated as SRB endpoints. For proliferation assays for adherent cell types, individual cell types are cultured at sub-confluence and relative cell numbers quantified by SRB staining at time points optimized for each system (48 h: 3C and CASM3C systems; 72 h: BT and HDF3CGF systems; 96 h: SAg system). SRB was performed by staining cells with 0.1% SRB after fixation with 10% TCA and reading wells at 560 nm.Viability and proliferation of PBMC (T cells) was quantified by Alamar Blue reduction for the SAg and BT systems. For PBMC viability (referred to as PBMC Cytotoxicity within the assay endpoint names), cells were plated (75,000/well in a 96-well plate) and then chemical samples added for 1 h before addition of activators, SEB and TSST-1 (20 ng/mL final concentration each). Cells were incubated for 90 h. Then, Alamar Blue (20 uL/well) (Invitrogen, Cat DAL1100) was added for 6 h, and the plates were read with a fluorescence microplate reader at 546/580 nm (excitation/emission). For PBMC proliferation, cells were plated and activated as above but incubated for only 16 h prior to addition of Alamar Blue. Plates were read after 6 h.

Row | SMILES | outcome | AC50
1 | COc1ccc2c(c1)c(CC(=O)O)c(C)n2C(=O)c1ccc(Cl)cc1 | inactive | 
2 | CCCCCCCCCCC | inactive | 
3 | O=[N+]([O-])C(CO)(CO)CO | inactive | 
4 | Cc1ccc(C)c(O)c1C | inactive | 
5 | Nc1ccc(S(=O)(=O)c2ccc(N)cc2)cc1 | inactive | 
6 | Cc1c(C(=O)O)c(O)cc2c1C(=O)c1c(O)c([C@@H]3O[C@H](CO)[C@@H](O)[C@H](O)[C@H]3O)c(O)c(O)c1C2=O | inactive | 
7 | Cc1ccc(Cl)cc1 | inactive | 
8 | NS(=O)(=O)c1cc2c(cc1Cl)NCNS2(=O)=O | inactive | 
9 | O=C(O)Cc1ccccc1Nc1c(Cl)cccc1Cl | inactive | 
10 | CC(=O)OCCOCCOCCOC(C)=O | inactive | 
11 | C[C@]12C=CC(=O)C=C1CC[C@@H]1[C@@H]2C(=O)C[C@@]2(C)[C@H]1CC[C@]2(O)C(=O)CO | inactive | 
12 | COc1ccc(C)cc1N | inactive | 
13 | COCCOC[C@H](CC1(C(=O)NC2CCC(C(=O)O)CC2)CCCC1)C(=O)Oc1ccc2c(c1)CCC2 (stereo not given in full) | inactive | 
14 | CCCCCCCC=O | inactive | 
15 | Cc1ccc(C)c(C)c1 | inactive | 
16 | Nc1nc(N)c2nc(CNc3ccc(C(=O)N[C@@H](CCC(=O)O)C(=O)O)cc3)cnc2n1 | inactive | 
17 | Cc1cccc(Nc2cc(Cl)nc(SCC(=O)O)n2)c1C | inactive | 
18 | O=c1[nH]cc(F)c(=O)[nH]1 | inactive | 
19 | CC(C)(C)c1cc(O)c(C(C)(C)C)cc1O |  | 5.55 µM (active)
20 | O=C(OCCCCCOC(=O)c1ccccc1)c1ccccc1 | inactive | 

Row | SMILES | outcome | AC50
21 | CCOC(=O)CCC(=O)OCC | inactive | 
22 | Cc1oc(-c2ccccc2)nc1CCOc1cccc2c1ccn2CCC(=O)O | inactive | 
23 | CN1CCCC1=O | inactive | 
24 | CC(=O)Oc1ccccc1C(=O)O | inactive | 
25 | NCC1(Cc2noc(=O)[nH]2)CCCCC1 | inactive | 
26 | CN[C@H]1CC[C@@H](c2ccc(Cl)c(Cl)c2)c2ccc(S(N)(=O)=O)cc21 |  | 26.1 µM (active)
27 | Cc1ccc(C(C)C)c(O)c1 | inactive | 
28 | COc1cc(-c2nc(NC(=O)c3cc4cc(C)cc(C)c4n3CC(=O)O)sc2CCC2CCCCC2)c(OC)cc1Cl |  | 3.95 µM (active)
29 | CCCCCCCCCCCCCO | inactive | 
30 | CCCCOC(=O)CCCCCCCCC(=O)OCCCC | inactive | 
31 | CCCCCCCCCCCCCCCC | inactive | 
32 | CC(=O)OC/C=C(\C)CCC=C(C)C | inactive | 
33 | O=C(N[C@@H](Cc1ccccc1)[C@@H](O)C(=O)N1C[C@@H](O)[C@@H](O)C1)c1cc2cc(Cl)ccc2[nH]1 | inactive | 
34 | c1cc(-c2ccncc2)ccn1 | inactive | 
35 | CNC(=O)[C@H]1O[C@@H](n2cnc3c(NCc4cc(Cl)ccc4OCc4cc(C)no4)ncnc32)[C@H](O)[C@@H]1N | inactive | 
36 | FC(F)(F)C(F)(F)C(F)(F)C(F)(F)C(F)(F)C(F)(F)CCI | inactive | 
37 | Nc1ccccc1N | inactive | 
38 | Oc1ccc2c(c1)OC[C@@H](N1CCC(O)(c3ccc(F)cc3)CC1)[C@H]2O | inactive | 
39 | CC1(C)NC(=O)NC1=O | inactive | 
40 | O=c1c(O)c(-c2ccc(O)c(O)c2)oc2cc(O)cc(O)c12 | inactive | 
